Tests used:
Experiment in all cases: log2 ratio of Biotin-Ahx-Ub-VS probe labelling (fragment/DMSO); higher = less target engagement (more negative = stronger competition), active = hit call of the paper (q ≤ 0.05, log2 ratio ≤ -1)
Conditions in all cases: compound concentration: 200 uM; treatment time: 3 h
USP34 = USP34 (UniProt Q70CQ2)
In short: (§1)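 Labelled DUBs from HEK293T lysate were NeutrAvidin-enriched, digested with LysC and trypsin, and run by diaPASEF LC-MS/MS. Before that, each 495 µg sample in Tris/CHAPS/IGEPAL buffer with protease inhibitors was treated in triplicate with fragment at 200 µM or vehicle for 3 h, then with Biotin-Ahx-Ub-VS at 0.5 µM final for 1 h. Values are average log2 ratios of fragment over vehicle by unpaired t-test, based on global-median-normalised Spectronaut label-free quantities from proteins with ≥2 unique peptides.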

USP36 = target: T1, USP36 (UniProt Q9P275)
T1 sequence (whole entry): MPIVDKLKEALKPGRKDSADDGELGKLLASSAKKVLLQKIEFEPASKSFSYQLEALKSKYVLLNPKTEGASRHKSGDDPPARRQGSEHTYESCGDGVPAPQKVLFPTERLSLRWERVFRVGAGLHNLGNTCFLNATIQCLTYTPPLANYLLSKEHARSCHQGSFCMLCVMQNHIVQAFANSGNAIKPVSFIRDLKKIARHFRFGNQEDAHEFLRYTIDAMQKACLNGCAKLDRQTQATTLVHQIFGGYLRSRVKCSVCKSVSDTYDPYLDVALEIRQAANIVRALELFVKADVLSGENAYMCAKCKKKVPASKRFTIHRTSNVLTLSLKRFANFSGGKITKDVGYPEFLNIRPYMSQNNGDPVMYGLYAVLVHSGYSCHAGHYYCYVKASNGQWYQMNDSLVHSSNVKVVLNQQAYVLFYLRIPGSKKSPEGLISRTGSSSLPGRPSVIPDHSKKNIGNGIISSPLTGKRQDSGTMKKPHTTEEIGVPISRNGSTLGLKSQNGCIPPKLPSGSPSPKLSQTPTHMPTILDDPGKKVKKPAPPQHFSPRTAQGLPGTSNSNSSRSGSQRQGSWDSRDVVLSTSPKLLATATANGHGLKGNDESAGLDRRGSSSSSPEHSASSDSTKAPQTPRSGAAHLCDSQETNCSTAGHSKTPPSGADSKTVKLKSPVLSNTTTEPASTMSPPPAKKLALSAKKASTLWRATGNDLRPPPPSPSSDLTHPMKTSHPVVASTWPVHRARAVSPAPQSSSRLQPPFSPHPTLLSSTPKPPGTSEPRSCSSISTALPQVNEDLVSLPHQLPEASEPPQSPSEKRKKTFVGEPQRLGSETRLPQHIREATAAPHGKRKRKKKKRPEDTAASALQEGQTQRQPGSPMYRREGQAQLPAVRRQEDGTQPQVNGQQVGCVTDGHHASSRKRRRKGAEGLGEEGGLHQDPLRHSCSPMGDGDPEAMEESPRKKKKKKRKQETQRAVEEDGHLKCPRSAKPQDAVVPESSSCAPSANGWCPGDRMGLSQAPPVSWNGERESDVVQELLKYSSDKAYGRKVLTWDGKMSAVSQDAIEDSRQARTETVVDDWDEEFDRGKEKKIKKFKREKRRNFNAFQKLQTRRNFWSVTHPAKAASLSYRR
In short: as §1

USP38 = target: T2, USP38 (UniProt Q8NB14)
T2 sequence (whole entry): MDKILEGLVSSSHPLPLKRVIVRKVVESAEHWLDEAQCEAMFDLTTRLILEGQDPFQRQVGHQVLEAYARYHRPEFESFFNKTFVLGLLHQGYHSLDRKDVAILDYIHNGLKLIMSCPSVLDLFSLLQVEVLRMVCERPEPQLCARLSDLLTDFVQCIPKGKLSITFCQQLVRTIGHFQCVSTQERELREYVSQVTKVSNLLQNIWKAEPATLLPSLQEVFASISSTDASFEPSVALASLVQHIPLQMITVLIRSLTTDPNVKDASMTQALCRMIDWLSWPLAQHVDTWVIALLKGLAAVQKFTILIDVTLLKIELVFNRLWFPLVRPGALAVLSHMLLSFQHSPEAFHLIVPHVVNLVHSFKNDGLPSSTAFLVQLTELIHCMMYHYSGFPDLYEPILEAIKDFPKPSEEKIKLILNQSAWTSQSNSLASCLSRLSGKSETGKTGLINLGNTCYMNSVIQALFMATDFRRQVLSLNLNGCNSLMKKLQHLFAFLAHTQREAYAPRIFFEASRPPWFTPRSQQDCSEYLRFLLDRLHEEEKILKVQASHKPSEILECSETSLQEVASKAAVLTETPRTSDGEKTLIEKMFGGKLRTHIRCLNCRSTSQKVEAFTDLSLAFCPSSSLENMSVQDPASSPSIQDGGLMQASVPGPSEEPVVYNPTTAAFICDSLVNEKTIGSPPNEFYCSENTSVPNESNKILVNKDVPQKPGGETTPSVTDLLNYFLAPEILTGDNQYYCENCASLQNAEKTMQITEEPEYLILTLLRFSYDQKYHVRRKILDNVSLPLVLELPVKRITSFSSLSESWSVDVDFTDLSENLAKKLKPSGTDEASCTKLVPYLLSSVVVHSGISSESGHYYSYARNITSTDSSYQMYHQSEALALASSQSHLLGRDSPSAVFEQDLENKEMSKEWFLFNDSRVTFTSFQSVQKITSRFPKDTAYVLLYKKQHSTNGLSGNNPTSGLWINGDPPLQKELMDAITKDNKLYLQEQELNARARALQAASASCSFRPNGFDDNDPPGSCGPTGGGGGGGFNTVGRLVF
In short: as §1

USP39 = target: T3, USP39 (UniProt Q53GS9)
T3 sequence (whole entry): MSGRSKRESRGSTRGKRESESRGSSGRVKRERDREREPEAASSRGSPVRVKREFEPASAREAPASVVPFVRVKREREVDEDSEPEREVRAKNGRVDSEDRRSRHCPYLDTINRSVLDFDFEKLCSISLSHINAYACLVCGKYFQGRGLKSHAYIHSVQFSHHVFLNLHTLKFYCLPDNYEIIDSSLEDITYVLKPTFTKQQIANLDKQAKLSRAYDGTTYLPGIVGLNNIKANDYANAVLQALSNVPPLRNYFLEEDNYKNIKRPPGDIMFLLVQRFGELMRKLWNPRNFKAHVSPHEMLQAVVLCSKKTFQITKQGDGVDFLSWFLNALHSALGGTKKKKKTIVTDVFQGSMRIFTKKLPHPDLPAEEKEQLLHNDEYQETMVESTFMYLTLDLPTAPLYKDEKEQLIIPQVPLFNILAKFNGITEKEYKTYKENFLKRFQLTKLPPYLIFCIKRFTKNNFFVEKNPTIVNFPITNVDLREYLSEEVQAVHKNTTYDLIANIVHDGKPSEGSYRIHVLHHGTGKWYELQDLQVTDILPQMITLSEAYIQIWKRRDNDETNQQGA
In short: as §1

USP4 = target: T4, USP4 (UniProt Q13107)
T4 sequence (whole entry): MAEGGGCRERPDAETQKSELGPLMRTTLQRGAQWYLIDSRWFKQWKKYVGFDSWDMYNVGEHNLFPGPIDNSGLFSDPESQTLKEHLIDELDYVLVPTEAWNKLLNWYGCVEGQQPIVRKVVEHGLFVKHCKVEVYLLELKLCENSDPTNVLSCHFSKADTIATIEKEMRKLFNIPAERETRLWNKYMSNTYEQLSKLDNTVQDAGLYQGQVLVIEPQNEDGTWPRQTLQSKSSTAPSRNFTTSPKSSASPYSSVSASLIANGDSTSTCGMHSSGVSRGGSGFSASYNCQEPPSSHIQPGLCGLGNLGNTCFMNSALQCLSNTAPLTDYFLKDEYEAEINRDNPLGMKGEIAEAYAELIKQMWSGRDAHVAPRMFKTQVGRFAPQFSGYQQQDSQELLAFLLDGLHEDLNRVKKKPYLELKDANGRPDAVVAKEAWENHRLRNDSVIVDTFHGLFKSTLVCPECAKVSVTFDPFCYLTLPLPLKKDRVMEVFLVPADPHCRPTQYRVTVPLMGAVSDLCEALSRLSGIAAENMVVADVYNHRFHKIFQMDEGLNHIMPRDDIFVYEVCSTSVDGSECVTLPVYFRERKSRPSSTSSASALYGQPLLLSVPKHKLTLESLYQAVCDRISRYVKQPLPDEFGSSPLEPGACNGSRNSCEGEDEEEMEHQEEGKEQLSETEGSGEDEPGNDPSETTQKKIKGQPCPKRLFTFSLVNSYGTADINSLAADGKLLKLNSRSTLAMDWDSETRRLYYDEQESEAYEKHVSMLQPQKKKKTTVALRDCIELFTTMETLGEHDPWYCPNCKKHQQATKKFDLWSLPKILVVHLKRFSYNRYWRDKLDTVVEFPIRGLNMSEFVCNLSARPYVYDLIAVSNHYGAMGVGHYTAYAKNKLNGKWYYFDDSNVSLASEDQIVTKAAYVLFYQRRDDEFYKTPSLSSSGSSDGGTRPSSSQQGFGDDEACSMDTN
In short: as §1

Measured: log2 ratio of Biotin-Ahx-Ub-VS probe labelling

Sequence of USP34 (Q70CQ2 whole entry, the tested form may be a part): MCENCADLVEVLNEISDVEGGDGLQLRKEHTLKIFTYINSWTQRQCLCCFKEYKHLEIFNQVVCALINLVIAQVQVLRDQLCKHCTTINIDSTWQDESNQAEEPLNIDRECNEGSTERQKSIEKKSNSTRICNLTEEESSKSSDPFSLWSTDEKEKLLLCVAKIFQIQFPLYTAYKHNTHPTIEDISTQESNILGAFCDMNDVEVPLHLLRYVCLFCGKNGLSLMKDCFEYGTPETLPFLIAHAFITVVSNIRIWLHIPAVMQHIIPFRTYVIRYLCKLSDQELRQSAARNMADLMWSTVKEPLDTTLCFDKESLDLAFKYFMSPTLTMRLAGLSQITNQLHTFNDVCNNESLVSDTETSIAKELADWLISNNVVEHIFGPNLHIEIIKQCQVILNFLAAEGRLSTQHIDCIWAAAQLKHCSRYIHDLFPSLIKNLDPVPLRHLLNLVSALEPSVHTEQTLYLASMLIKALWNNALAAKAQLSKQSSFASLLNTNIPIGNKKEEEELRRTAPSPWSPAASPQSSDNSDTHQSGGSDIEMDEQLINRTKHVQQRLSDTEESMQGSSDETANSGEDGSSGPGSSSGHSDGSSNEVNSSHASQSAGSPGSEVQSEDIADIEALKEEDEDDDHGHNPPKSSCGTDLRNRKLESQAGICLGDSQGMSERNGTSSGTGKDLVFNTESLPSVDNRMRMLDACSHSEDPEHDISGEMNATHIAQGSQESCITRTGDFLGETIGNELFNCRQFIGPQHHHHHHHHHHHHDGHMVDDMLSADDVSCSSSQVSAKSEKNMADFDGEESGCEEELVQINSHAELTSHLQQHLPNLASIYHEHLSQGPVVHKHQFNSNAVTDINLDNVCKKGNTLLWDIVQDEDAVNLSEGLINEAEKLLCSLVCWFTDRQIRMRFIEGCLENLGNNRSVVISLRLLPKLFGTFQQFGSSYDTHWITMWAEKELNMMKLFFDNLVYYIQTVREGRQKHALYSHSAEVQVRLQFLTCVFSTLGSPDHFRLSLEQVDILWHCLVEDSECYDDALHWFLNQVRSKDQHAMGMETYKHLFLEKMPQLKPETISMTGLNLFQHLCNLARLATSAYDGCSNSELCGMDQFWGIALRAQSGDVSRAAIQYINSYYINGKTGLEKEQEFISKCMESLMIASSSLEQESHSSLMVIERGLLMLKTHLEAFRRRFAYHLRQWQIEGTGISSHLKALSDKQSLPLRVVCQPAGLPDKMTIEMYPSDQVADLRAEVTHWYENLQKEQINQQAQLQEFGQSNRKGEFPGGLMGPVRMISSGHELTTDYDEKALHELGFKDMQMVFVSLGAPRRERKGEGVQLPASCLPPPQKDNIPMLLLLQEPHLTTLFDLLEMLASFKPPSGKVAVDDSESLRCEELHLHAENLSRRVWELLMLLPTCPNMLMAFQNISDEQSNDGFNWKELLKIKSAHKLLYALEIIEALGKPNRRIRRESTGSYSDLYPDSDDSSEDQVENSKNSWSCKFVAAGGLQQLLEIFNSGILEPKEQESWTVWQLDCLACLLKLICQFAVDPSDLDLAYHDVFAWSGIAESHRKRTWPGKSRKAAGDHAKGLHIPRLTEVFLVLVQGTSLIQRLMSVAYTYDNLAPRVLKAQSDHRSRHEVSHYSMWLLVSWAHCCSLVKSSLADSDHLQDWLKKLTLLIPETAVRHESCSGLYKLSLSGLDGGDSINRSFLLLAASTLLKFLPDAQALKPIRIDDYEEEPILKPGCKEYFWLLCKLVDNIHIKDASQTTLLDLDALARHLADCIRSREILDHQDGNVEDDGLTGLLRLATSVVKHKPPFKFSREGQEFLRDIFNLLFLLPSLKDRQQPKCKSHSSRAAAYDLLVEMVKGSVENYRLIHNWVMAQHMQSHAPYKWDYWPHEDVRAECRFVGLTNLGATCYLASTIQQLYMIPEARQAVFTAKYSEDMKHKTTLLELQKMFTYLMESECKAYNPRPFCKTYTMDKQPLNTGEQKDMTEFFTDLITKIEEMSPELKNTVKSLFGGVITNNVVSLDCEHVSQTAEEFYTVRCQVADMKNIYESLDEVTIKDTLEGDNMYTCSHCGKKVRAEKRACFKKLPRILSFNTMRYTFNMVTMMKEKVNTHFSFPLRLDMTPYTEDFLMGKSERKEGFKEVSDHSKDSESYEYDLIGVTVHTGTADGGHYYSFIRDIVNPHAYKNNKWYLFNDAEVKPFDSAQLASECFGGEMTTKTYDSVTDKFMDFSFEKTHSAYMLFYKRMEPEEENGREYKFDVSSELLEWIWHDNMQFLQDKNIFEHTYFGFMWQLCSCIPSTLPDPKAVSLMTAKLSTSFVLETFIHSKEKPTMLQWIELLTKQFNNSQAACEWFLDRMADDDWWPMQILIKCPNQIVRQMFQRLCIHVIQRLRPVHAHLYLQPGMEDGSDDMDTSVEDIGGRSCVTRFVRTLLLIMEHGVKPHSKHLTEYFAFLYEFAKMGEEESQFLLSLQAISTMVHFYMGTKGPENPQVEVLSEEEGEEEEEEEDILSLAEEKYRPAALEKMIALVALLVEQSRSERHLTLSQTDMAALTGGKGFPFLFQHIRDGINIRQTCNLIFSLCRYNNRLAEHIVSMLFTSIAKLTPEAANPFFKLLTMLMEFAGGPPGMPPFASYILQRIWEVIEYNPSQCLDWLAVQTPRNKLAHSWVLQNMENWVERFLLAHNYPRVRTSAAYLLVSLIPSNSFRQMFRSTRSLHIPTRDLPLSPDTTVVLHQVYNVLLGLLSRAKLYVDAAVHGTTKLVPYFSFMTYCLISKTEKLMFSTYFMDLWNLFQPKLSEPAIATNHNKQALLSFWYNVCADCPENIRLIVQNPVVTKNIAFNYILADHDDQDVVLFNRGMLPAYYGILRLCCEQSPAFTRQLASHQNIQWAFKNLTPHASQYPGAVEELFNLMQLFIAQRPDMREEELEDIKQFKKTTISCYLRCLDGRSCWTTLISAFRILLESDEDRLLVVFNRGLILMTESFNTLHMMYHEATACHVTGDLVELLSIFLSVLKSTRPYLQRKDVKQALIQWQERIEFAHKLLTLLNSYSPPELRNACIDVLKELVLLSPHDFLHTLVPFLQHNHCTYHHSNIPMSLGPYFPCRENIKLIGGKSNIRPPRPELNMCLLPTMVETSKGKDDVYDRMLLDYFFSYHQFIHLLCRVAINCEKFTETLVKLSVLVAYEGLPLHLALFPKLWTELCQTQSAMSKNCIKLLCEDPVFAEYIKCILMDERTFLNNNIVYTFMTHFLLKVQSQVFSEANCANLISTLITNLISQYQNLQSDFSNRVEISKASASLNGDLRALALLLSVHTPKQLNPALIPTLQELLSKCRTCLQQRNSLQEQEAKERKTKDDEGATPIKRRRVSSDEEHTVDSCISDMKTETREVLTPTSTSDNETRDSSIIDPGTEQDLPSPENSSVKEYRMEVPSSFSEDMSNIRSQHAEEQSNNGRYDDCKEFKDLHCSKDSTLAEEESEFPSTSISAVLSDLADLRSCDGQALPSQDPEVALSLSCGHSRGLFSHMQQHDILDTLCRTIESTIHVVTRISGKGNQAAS

Cc1cccc(C)c1NC(=O)CCl
inactive: USP34 -0.0998 | USP36 -0.33 | USP38 -0.0307 | USP39 0.204 | USP4 -0.132
